Experimental data as given in PubChem BioAssay AID602357 (National Center for Advancing Translational Sciences (NCATS), 2012).
Records with an inconclusive call do not appear. Calls of active or inactive are those of the source. Calls follow the shape of the dose curve; as a rule, active = well fitted inhibition curve with a large enough effect; inconclusive = small, poorly fitted or top-dose-only effect; inactive = no such curve, though single readings can be large or run the other way.

What follows are compounds tested against Luciferin 4-monooxygenase (Photinus pyralis) (UniProt P08659) (assay: FLuc inhibitory activity for the follow-up compounds in a biochemical assay with Km concentrations of substrate). Conditions: purified FLuc, Km substrates, luminescence; series mostly up to 57.5 µM; activity change, negative = inhibition: at the top concentration.
In short: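 qHTS: compounds titrated 12 points (~60 uM to 0.3 nM) against 10 uM D-luciferin and 10 uM ATP. Reaction started with 10 nM enzyme in Tris acetate pH 7.5 buffer with Mg acetate, Tween-20, BSA; luminescence imaged.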

Chain of Luciferin 4-monooxygenase (Photinus pyralis) (P08659 whole entry, looked up): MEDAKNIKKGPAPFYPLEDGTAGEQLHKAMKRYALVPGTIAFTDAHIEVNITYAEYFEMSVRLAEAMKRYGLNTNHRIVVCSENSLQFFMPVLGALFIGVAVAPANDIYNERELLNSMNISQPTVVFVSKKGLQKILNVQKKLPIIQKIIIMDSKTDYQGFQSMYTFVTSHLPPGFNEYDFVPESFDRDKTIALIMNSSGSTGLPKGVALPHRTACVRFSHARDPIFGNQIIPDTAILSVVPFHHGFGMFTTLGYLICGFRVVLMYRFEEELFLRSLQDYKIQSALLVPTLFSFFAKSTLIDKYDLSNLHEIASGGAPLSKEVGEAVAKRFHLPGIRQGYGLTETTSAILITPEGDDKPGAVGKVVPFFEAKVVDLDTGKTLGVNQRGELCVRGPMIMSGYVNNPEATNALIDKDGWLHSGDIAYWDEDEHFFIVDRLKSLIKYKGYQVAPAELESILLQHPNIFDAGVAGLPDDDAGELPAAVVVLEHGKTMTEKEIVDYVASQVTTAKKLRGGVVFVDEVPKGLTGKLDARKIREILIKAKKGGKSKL

Potency, active:
CC(C)c1ccc(-c2nc3ccccc3s2)cc1 0.0291 µM
CN(C)S(=O)(=O)c1ccc(C(=O)Nc2cccc(C(=O)O)c2)cc1 10.3 µM
O=C(O)c1cccc(NC(=O)c2ccccc2NC(=O)c2ccccc2F)c1 18.3 µM
Cc1ccc(C(=O)Nc2cccc(C(=O)O)c2)cc1S(=O)(=O)N1CCCC1 0.058 µM
COc1ccc(-c2nc3ccccc3s2)cc1O 0.146 µM
CCOc1c(Cl)cc(C(=O)Nc2ccccc2C(=O)O)cc1Cl 18.3 µM
Nc1ccccc1C(=O)Nc1cccc(C(=O)O)c1 2.06 µM
CC(=O)Oc1ccc(C(=O)Nc2ccccc2C(=O)Nc2cccc(C(=O)O)c2)cc1 6.51 µM
O=C(Nc1cccc(-c2nc3ccccc3s2)c1)C1=COCCO1 18.3 µM
COc1ccc2nc(NC(=O)c3ccc(NS(=O)(=O)c4cccs4)cc3)sc2c1 10.3 µM
CC(=O)Nc1cccc(-c2nc3ccccc3s2)c1C 23.1 µM
CN(C)c1cccc(C(=O)Nc2ccc(-c3nc4ccccc4s3)cc2)c1 2.91 µM
NC(=O)Cc1ccc2sc(-c3ccccc3)nc2c1 5.17 µM
Cc1c(C)c2ccc(OCC(=O)Nc3ccccn3)c(C)c2oc1=O 0.0116 µM

Activity change, negative = inhibition, inactive:
Cc1ccc(NS(=O)(=O)c2ccc(Cl)c(C(=O)Nc3cccc(C(=O)O)c3)c2)cc1 -10.3%
O=C(Nc1ccc(Cl)cc1-c1nc2ccccc2s1)c1ccco1 -8.61%
CC(C)c1ccc(C(=O)Nc2ccc(-c3nc4ccccc4s3)c(Cl)c2)cc1 -34.9%
